Reference: the OligoGym collection

target: C1QTNF1; assay: pooled miR-30 sensor sort-seq; sequence = guide strand; details: shRNA

Sequence | sensor-assay potency score (higher = more potent)
TAGAACTTGCCGGTGAACATGT | 0.14
TTGGAGGCCTCGATCTCCGCGG | -1.29
TTGTTCTTCAGCCCTCTCGGCA | -1.05
TCACAGCAGCGCAAGCACCGGG | -0.832
TGTATTTTTCATGTTGTTCTTC | 0.442
TAGGTCTCCTTCTGGTTCCAGG | -0.883
AAGATAGTGATGTTGATCTGGG | -0.107
TTCATGTTGTTCTTCAGCCCTC | -0.239
TAGGTGTCCAGCTCCTCGCTGA | -0.37
TAGCAGTAGAACTTGCCGGTGA | 0.148
TCGATCTCCGCGGTCACCCTTC | -1.09
TAGAGGTTCACGAACTCCGTGT | 0.258

target: C1orf101; assay: as above; details: shRNA

Sequence | sensor-assay potency score (higher = more potent)
TTGATAGATTTCCATGTCCTGC | -1.09
TTGGTTTCCTCTAATCTCCTTT | 0.267
TAACTTAATAGTACTTCTGGTA | -0.353
TAAAAACACAGCAATCTCCAGA | -0.0485
TAAACAACCACTCTGTGCCATA | -0.921
TTGAATATTCACTAGGTCGAAA | -0.467
TCTAACTTAATAGTACTTCTGG | 0.677
TTGACTTCCATGTCTGTGCTTC | 0.808
TTCATGTAAACAACCACTCTGT | 0.256
TAGTGCATCATCTTTTGTCATT | -1.07
TTGTATTGTGCCATCATCCAAA | -0.463
TAACTCTATAGTACCACAGAAA | -1.26

target: C1orf105; assay: as above; details: shRNA

Sequence | sensor-assay potency score (higher = more potent)
TATAACTCATACAATTCTCAAA | -1.37
TTGACATGTGGAGCACAGCTGT | -0.883
TTTGGGTTGATGAAGACTCATT | -1.17
TTTTCATTTCTTGACATGTGGA | -0.589
TTTCATTTCTTGACATGTGGAG | 0.0387
TACAATTCTCAAAGGATGCTTT | -0.234
TAGTGAATGTTTTCTGTTGGGA | 0.127
TTGCCTATTGGTTCCTTTCTGG | 0.0888
TAAGCCAAGGAATCTTGTCAAA | -1.39
AACATCTGGAACTTGAAACAAA | -0.678
TTCTGGGCAAGGAAGAACGTTG | -0.752
TTCATTTCTTGACATGTGGAGC | -1.06

target: C1orf106; assay: as above; details: shRNA

Sequence | sensor-assay potency score (higher = more potent)
TTGTAAGCCGCTCCGATCCTGC | -0.983
TCTAGCAAGACAATACACCACC | -0.714
TAAGCCGCTCCGATCCTGCGGC | -0.585
